# How the values were obtained:
# Assay in all cases: DAPPL (digital affinity profiling via proximity ligation, sequencing); 10 mM Tris-HCl pH 7.5, 50 mM NaCl, 1 mM DTT, 4% glycerol, room temperature, 30 min; GST-TFs on glutathione beads, 16-mer random dsDNA library, 0.1% formaldehyde crosslink after washing; high values mean tight binding
# FLI1 = target: T1, FLI1 (Homo sapiens, UniProt Q01543 1-452); details: protein: recombinant; tags: N-terminal GST; dsDNA, one strand shown
# T1 sequence: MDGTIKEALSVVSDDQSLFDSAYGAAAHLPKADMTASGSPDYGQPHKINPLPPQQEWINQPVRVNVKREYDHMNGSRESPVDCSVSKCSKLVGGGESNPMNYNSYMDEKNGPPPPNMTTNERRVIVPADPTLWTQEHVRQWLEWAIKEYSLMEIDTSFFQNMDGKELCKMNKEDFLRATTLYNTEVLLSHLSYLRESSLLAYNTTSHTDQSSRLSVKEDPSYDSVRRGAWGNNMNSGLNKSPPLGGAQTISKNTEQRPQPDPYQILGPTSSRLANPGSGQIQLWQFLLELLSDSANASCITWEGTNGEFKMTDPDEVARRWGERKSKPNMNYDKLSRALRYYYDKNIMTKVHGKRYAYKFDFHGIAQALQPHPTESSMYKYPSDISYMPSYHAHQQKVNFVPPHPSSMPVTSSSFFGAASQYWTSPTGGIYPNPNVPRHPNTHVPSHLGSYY
# Summary of the method: (§1)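 A tag-only sample was pooled with DNA-barcoded human transcription factors that had been expressed in yeast as GST fusions and captured on glutathione beads. The pools were incubated for 30 min at room temperature with 200 nmole of a random double-stranded 16-mer DNA library in Tris/NaCl/DTT/glycerol buffer, then washed, crosslinked with 0.1% formaldehyde, proximity-ligated (BsaI/T4 ligase, 1 h, 37 °C), PCR-amplified and sequenced on an Illumina NextSeq500. Binding signal is each hexamer's read frequency for a factor divided by its frequency for the tag-only sample.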
# ELK1 = target: T2, ELK1 (Homo sapiens, UniProt P19419 1-428); details: protein: recombinant; tags: N-terminal GST; dsDNA, one strand shown
# T2 sequence: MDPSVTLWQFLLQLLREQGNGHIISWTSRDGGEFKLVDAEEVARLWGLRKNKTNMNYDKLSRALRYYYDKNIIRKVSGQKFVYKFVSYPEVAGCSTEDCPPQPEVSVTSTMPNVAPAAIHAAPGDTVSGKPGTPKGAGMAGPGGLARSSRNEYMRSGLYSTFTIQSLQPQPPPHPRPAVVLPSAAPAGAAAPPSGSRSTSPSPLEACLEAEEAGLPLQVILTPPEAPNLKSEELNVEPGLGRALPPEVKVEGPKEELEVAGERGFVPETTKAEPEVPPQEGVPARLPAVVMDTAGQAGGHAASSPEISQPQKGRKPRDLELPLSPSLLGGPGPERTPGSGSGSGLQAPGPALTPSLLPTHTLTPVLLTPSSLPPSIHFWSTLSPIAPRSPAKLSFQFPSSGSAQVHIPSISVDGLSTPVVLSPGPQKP
# Summary of the method: as §1
# GABPA = target: T3, GABPA (Homo sapiens, UniProt Q06546 1-454); details: protein: recombinant; tags: N-terminal GST; dsDNA, one strand shown
# T3 sequence: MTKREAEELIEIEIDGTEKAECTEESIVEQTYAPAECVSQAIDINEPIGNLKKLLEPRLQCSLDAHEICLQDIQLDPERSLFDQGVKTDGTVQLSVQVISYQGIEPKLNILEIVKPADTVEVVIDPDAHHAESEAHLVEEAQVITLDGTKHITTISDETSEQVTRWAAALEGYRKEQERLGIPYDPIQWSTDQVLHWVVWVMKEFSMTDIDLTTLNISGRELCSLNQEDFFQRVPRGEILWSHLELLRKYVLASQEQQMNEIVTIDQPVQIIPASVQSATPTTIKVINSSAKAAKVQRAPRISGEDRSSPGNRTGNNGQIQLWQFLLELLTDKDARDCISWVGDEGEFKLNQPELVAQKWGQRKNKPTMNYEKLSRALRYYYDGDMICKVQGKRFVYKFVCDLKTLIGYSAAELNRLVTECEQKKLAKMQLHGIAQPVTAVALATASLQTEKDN
# Summary of the method: as §1
# ERG = target: T4, ERG (Homo sapiens, UniProt P11308 1-479); details: protein: recombinant; tags: N-terminal GST; dsDNA, one strand shown
# T4 sequence: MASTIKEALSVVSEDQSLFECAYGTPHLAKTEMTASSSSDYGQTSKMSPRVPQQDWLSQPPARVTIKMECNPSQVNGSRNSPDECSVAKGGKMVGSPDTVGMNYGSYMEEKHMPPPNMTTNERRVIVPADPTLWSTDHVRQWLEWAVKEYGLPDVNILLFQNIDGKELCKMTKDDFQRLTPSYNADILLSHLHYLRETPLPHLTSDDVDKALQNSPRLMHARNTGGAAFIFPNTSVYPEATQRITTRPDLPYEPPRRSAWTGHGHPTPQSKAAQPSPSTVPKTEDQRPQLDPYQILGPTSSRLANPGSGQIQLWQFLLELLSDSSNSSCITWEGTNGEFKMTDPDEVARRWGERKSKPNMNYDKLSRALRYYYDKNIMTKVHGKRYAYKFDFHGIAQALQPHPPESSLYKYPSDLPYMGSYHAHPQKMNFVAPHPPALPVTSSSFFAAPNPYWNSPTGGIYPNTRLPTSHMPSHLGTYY
# Summary of the method: as §1
# ELF1 = ELF1 (Homo sapiens, UniProt P32519 1-619); details: protein: recombinant; tags: N-terminal GST; dsDNA, one strand shown
# Summary of the method: as §1
# EHF = target: T5, EHF (Homo sapiens, UniProt Q9NZC4 1-300); details: protein: recombinant; tags: N-terminal GST; dsDNA, one strand shown
# T5 sequence: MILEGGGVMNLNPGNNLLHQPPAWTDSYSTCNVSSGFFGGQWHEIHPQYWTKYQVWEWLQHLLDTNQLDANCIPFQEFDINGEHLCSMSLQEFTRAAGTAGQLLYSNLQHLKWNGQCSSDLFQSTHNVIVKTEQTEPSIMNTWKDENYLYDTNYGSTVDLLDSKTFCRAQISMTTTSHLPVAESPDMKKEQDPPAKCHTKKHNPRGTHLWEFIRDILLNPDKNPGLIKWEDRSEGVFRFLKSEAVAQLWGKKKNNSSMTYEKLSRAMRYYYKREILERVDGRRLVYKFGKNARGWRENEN
# Summary of the method: as §1
# SPI1 = SPI1 (Homo sapiens, UniProt P17947 1-270); details: protein: recombinant; tags: N-terminal GST; dsDNA, one strand shown
# Summary of the method: as §1
# SPIB = SPIB (Homo sapiens, UniProt Q01892 1-262); details: protein: recombinant; tags: N-terminal GST; dsDNA, one strand shown
# Summary of the method: as §1
# ELK3 = target: T6, ELK3 (Homo sapiens, UniProt P41970 1-407); details: protein: recombinant; tags: N-terminal GST; dsDNA, one strand shown
# T6 sequence: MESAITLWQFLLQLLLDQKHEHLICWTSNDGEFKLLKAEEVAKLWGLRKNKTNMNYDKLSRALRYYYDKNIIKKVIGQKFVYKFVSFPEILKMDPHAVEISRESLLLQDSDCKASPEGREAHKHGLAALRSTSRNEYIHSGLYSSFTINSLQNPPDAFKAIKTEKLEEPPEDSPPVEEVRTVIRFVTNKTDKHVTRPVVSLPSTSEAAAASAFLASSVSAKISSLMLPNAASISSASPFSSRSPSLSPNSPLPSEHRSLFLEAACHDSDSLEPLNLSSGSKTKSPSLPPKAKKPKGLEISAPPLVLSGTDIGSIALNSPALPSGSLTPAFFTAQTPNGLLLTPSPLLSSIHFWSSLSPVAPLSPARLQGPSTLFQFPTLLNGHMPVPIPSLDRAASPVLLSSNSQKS
# Summary of the method: as §1
# FEV = target: T7, FEV (Homo sapiens, UniProt Q99581 1-238); details: protein: recombinant; tags: N-terminal GST; dsDNA, one strand shown
# T7 sequence: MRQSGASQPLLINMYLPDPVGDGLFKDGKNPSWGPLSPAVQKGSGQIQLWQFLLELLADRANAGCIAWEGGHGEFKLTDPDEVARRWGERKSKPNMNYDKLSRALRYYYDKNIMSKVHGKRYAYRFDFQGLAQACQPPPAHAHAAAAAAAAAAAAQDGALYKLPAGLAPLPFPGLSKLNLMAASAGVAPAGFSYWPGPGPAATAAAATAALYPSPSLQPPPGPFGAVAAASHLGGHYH
# Summary of the method: as §1
# ETV5 = ETV5 (Homo sapiens, UniProt P41161 1-510); details: protein: recombinant; tags: N-terminal GST; dsDNA, one strand shown
# Summary of the method: as §1
# HSF1 = HSF1 (Homo sapiens, UniProt Q00613 1-529); details: protein: recombinant; tags: N-terminal GST; chain copies: 3; dsDNA, one strand shown
# Summary of the method: as §1
# SPIC = target: T8, SPIC (Homo sapiens, UniProt Q8N5J4 1-248); details: protein: recombinant; tags: N-terminal GST; dsDNA, one strand shown
# T8 sequence: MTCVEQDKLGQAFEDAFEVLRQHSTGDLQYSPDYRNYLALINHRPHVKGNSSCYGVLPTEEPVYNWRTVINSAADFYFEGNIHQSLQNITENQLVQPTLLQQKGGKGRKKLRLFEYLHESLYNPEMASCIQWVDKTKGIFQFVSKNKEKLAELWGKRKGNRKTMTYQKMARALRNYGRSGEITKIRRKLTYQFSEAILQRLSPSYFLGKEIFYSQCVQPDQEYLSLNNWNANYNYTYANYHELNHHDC
# Summary of the method: as §1
# ELF4 = ELF4 (Homo sapiens, UniProt Q99607 1-663); details: protein: recombinant; tags: N-terminal GST; dsDNA, one strand shown
# Summary of the method: as §1
# ELK4 = target: T9, ELK4 (Homo sapiens, UniProt P28324-2 1-405); details: protein: recombinant; tags: N-terminal GST; dsDNA, one strand shown
# T9 sequence: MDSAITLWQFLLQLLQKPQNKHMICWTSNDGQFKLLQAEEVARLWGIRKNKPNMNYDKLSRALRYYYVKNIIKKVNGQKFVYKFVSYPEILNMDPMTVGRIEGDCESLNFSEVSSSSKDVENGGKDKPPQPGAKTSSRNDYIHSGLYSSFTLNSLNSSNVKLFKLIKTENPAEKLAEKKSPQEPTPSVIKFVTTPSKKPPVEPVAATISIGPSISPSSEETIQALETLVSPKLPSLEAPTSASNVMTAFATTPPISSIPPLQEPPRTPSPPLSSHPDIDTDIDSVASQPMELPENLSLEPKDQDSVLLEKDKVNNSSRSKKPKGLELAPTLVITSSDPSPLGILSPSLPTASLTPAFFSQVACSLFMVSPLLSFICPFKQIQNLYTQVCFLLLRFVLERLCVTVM
# Summary of the method: as §1
# ETV2 = target: T10, ETV2 (Homo sapiens, UniProt O00321 1-342); details: protein: recombinant; tags: N-terminal GST; dsDNA, one strand shown
# T10 sequence: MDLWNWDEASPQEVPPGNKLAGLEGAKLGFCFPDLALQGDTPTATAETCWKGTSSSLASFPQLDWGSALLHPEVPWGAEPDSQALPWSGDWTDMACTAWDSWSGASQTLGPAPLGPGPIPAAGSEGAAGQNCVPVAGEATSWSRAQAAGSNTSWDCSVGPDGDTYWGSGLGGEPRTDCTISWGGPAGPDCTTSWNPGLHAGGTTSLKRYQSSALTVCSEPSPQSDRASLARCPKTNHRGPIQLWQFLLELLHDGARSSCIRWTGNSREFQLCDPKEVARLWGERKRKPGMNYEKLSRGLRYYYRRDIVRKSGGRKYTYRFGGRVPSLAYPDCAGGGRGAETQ
# Summary of the method: as §1
# ELF3 = target: T11, ELF3 (Homo sapiens, UniProt P78545 1-371); details: protein: recombinant; tags: N-terminal GST; dsDNA, one strand shown
# T11 sequence: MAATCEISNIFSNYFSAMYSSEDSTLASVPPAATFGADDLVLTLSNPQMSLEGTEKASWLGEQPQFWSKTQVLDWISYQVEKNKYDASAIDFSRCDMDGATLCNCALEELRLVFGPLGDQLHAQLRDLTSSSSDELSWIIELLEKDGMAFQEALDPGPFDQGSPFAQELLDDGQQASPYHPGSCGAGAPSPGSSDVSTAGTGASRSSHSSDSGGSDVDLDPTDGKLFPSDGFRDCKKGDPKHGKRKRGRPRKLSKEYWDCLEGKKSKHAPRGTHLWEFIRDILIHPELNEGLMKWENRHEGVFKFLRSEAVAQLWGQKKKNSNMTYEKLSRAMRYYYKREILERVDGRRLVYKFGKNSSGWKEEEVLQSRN
# Summary of the method: as §1
# CRX = CRX (Homo sapiens, UniProt O43186 1-299); details: protein: recombinant; tags: N-terminal GST; dsDNA, one strand shown
# Summary of the method: as §1
# ETV1 = ETV1 (Homo sapiens, UniProt P50549 1-477); details: protein: recombinant; tags: N-terminal GST; dsDNA, one strand shown
# Summary of the method: as §1
# SPIB, sequence (Q01892 whole entry): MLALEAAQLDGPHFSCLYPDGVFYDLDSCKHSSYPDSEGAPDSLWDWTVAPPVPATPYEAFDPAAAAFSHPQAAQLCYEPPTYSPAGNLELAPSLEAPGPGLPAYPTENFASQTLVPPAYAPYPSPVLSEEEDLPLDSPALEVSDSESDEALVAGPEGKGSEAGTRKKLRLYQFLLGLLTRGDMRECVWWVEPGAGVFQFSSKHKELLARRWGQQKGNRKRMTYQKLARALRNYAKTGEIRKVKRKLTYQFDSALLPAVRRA
# ETV1, sequence (P50549 whole entry): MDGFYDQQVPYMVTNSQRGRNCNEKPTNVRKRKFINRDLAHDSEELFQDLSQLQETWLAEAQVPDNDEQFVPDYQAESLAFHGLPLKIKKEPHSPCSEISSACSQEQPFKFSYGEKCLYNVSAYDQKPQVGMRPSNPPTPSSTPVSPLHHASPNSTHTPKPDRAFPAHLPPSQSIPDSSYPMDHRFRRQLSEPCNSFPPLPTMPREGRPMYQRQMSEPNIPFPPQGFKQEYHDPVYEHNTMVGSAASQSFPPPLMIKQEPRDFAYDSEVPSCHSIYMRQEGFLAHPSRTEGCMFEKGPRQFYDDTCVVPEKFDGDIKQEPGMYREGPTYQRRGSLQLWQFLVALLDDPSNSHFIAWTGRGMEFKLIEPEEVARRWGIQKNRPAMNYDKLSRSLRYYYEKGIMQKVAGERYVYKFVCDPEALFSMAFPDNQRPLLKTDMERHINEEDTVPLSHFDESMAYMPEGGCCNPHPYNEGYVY
# HSF1, sequence (Q00613 whole entry): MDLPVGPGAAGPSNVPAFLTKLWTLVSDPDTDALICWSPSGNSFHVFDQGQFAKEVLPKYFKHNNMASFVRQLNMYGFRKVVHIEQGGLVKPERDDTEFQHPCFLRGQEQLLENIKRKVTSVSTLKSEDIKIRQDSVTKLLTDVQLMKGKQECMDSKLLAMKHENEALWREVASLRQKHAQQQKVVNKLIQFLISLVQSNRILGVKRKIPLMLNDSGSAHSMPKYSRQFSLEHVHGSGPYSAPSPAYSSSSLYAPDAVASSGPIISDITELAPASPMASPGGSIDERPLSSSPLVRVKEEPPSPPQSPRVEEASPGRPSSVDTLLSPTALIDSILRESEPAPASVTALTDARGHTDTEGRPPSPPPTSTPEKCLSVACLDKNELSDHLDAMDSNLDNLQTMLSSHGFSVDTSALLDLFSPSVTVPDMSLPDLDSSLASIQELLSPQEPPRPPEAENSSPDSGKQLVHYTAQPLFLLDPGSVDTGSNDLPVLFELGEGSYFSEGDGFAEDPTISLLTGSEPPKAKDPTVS
# ELF4, sequence (Q99607 whole entry): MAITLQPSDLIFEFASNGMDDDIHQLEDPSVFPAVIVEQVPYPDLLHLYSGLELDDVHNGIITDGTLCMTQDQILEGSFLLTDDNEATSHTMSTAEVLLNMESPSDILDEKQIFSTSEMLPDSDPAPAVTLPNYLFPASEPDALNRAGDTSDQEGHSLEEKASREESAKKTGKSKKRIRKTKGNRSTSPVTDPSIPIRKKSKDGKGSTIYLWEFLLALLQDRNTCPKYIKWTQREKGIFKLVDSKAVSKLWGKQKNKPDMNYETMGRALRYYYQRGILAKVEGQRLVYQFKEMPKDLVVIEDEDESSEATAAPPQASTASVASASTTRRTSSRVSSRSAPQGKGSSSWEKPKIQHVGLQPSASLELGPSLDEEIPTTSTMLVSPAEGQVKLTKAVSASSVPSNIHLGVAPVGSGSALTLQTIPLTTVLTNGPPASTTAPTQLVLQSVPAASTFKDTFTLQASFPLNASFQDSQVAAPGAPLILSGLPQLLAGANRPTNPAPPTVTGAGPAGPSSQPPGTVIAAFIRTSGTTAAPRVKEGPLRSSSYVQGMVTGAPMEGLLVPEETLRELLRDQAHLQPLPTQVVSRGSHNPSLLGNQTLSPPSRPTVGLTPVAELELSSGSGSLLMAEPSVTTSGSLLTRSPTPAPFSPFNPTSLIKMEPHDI
# CRX, sequence (O43186 whole entry): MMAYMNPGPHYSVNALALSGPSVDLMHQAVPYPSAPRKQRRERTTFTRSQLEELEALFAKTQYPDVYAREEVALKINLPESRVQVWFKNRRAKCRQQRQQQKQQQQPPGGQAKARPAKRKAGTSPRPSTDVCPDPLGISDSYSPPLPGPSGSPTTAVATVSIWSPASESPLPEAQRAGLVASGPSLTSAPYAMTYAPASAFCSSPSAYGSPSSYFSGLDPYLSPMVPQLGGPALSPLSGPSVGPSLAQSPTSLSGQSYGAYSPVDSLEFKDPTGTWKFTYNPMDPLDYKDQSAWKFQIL
# ETV5, sequence (P41161 whole entry): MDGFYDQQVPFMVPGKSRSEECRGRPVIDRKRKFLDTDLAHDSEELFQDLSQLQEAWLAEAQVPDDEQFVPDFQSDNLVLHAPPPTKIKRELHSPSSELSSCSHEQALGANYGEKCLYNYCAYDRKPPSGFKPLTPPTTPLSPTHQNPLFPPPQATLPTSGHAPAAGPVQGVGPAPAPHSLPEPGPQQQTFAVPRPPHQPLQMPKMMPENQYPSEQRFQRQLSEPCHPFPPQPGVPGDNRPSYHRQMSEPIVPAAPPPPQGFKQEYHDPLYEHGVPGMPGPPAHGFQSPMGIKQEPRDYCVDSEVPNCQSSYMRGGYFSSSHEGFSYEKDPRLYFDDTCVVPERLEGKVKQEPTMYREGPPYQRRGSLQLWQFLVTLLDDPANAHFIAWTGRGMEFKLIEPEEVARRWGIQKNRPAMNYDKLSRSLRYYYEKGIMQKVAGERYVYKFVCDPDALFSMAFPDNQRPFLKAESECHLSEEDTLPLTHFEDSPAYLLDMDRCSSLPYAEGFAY
# ELF1, sequence (P32519 whole entry): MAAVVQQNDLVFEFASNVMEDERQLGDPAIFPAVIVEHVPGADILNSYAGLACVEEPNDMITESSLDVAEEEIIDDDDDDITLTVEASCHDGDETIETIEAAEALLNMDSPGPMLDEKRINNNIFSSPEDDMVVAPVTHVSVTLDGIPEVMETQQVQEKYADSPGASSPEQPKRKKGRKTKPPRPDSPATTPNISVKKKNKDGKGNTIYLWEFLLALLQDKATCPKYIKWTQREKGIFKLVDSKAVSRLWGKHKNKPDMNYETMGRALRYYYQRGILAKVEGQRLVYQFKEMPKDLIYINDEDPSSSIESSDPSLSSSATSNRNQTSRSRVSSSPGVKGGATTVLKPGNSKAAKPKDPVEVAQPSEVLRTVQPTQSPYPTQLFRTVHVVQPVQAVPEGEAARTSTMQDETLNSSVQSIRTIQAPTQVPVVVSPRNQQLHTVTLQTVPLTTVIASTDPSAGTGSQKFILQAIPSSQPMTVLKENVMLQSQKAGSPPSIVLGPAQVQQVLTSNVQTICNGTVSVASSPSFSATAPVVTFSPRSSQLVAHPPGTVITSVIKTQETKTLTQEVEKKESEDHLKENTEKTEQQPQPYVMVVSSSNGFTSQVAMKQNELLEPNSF
sequence,measurement,setting,value
CCTTTA,binding signal,FLI1,"1.36 fold enrichment (6-mer frequency, TF over GST control)"
same,binding signal,ELK1,"1.4 fold enrichment (6-mer frequency, TF over GST control)"
same,binding signal,GABPA,"1.37 fold enrichment (6-mer frequency, TF over GST control)"
same,binding signal,ERG,"1.21 fold enrichment (6-mer frequency, TF over GST control)"
same,binding signal,ELF1,"1.36 fold enrichment (6-mer frequency, TF over GST control)"
same,binding signal,EHF,"1.29 fold enrichment (6-mer frequency, TF over GST control)"
same,binding signal,SPI1,"1.45 fold enrichment (6-mer frequency, TF over GST control)"
same,binding signal,SPIB,"1.3 fold enrichment (6-mer frequency, TF over GST control)"
same,binding signal,ELK3,"1.21 fold enrichment (6-mer frequency, TF over GST control)"
same,binding signal,FEV,"1.3 fold enrichment (6-mer frequency, TF over GST control)"
same,binding signal,ETV5,"1.22 fold enrichment (6-mer frequency, TF over GST control)"
same,binding signal,HSF1,"1.31 fold enrichment (6-mer frequency, TF over GST control)"
same,binding signal,SPIC,"1.32 fold enrichment (6-mer frequency, TF over GST control)"
same,binding signal,ELF4,"1.35 fold enrichment (6-mer frequency, TF over GST control)"
same,binding signal,ELK4,"1.42 fold enrichment (6-mer frequency, TF over GST control)"
same,binding signal,ETV2,"1.34 fold enrichment (6-mer frequency, TF over GST control)"
same,binding signal,ELF3,"1.51 fold enrichment (6-mer frequency, TF over GST control)"
same,binding signal,CRX,"1.57 fold enrichment (6-mer frequency, TF over GST control)"
same,binding signal,ETV1,"1.37 fold enrichment (6-mer frequency, TF over GST control)"

# — publication PMC7862700, “An all-to-all approach to the identification of sequence-specific readers for epigenetic DNA modifications on cytosine”
